TEAD-YAP block: TEAD-YAP interaction inhibition. HEK-TIYL cells, TEAD-Gal4/YAP UAS-luciferase luminescence. inhibition, % at 9.12 µM. actives 1.4% (n = 640,000). AID 1259422; in the data active means inhibition above about 32%
FBW7 act: human FBW7 E3 ligase activation, primary screen. actives 0.13% (n = 650,000). Q969H0. normalized activity (activation), % at 26.1 µM. AlphaScreen FBW7–phospho-cyclin E peptide binding, activator screen. AID 1259310; in the data active means normalized activity above about 1.9%;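 further: purified mutant Fbw7 with reduced substrate affinity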
Target sequence (Q969H0 whole entry, looked up): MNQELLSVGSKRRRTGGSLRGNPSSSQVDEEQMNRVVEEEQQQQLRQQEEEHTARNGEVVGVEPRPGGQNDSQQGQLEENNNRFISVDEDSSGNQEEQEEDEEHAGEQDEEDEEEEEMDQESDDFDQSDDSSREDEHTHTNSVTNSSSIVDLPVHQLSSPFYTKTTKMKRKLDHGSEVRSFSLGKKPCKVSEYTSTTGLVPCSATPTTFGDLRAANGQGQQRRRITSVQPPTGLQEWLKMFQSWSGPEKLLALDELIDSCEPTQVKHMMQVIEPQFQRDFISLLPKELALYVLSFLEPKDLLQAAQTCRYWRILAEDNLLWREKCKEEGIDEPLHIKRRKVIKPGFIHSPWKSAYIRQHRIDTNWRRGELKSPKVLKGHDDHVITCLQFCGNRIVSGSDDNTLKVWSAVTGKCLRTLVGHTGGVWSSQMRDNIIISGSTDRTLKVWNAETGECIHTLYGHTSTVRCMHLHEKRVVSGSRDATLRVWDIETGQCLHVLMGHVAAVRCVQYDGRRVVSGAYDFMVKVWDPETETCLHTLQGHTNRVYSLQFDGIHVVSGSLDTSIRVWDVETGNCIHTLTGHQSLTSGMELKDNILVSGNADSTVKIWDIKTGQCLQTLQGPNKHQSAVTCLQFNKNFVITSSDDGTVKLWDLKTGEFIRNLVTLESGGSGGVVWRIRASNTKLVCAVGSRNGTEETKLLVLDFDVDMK
GPR151 activ: activates the human receptor GPR151. Q8TDV0. PathHunter beta-arrestin GPR151 cells, luminescence. activation, % at 11.2 µM. actives 1% (n = 650,000). AID 1508602; in the data active means activation above about 4.9%
MITF inh: inhibitors of human MITF. O75030. AlphaScreen MITF homodimerization, bead proximity signal. inhibition, % at 2.6 µM. actives 0.91% (n = 650,000). AID 1259374; in the data active means inhibition above about 50%
GPR151 confirm: confirmation of human GPR151 activators. shares compounds with GPR151 activ. GPR151 PathHunter beta-arrestin cells, luminescence, 90 min; % of EA-reagent control over plate median. activation, % at 11.2 µM. 6,700 tested, under 10 active. AID 1508609;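 active means mean percent activation across replicates above the confirmation screen cutoff of 4.91%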
GPR119 counter: counter-screen for GPR151 activators: effect on human GPR119. actives 0.3% (n = 6,700). shares compounds with GPR151 activ. activation, % at 11.2 µM. GPR119 PathHunter beta-arrestin cells, luminescence, 90 min; 0 = compound-well median, 100 = enzyme-acceptor control. AID 1508611;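 active means mean percent activation in the counterscreen above 29.09%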;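 further: counterscreen on off-target GPR119 to flag nonselective hits from the GPR151 activator screen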
A number is an active result; ! = not confirmed by another sample. Most compounds without a hit are left out; they make up all but 3.5% or so of the library.

How did Cc1ccc(OCC(=O)OCc2c(C)noc2C)cc1C do in these assays?
TEAD-YAP block: inactive; FBW7 act: inactive; GPR151 activ: 8.0; MITF inh: inactive; GPR151 confirm: inactive; GPR119 counter: inactive

What do the screens show for `CC(C)(C)NCCCOc1ccc(C(C)(C)C)cc1`?
TEAD-YAP block: inactive; FBW7 act: inactive; GPR151 activ: inactive; MITF inh: inactive

What do the screens show for `O=C(c1cnn2c1NC(c1cccs1)CC2C(F)(F)F)N1CCc2ccccc2C1` (stereo not drawn)?
TEAD-YAP block: inactive; FBW7 act: inactive; GPR151 activ: 5.5; MITF inh: inactive; GPR151 confirm: inactive; GPR119 counter: inactive

How did O=C(O)CCC/C=C/C[C@@H]1[C@@H](/C=C/[C@@H](O)COc2cccc(C(F)(F)F)c2)[C@H](O)C[C@@H]1O do in these assays?
GPR151 activ: 5.1; MITF inh: inactive; GPR151 confirm: inactive; GPR119 counter: inactive

How did O=C1C(=O)N(CCCN2CCOCC2)C(c2cccnc2)/C1=C(/O)c1ccc(Br)cc1 (stereo not drawn) do in these assays?
TEAD-YAP block: inactive; FBW7 act: inactive; GPR151 activ: 9.1; MITF inh: inactive; GPR151 confirm: inactive; GPR119 counter: inactive

Results for CCc1cccc(NC(=O)CN(C2=NC3CS(=O)(=O)CC3S2)c2cccc(C)c2)c1 (stereo not drawn) ?
TEAD-YAP block: inactive; FBW7 act: inactive; GPR151 activ: 12.7; MITF inh: inactive; GPR151 confirm: inactive; GPR119 counter: inactive

What do the screens show for `O=C(COc1ccc(Cl)cc1Cl)NCC12C=CC(O1)C1C(=O)N(c3ccc([N+](=O)[O-])cc3)C(=O)C12` (stereo not drawn)?
TEAD-YAP block: inactive; FBW7 act: inactive; GPR151 activ: inactive; MITF inh: inactive

How did COc1ccc(CNC(=O)N2CCCC(c3nnc(-c4ccccc4F)s3)C2)cc1 (stereo not drawn) do in these assays?
TEAD-YAP block: inactive; FBW7 act: inactive; GPR151 activ: inactive; MITF inh: inactive

What do the screens show for `CCOc1ccc(-c2cc(=O)c3ccccc3o2)cc1`?
TEAD-YAP block: inactive; FBW7 act: inactive; GPR151 activ: inactive; MITF inh: inactive

Results for COc1ccc(Cn2ccn(Cc3ccc(F)cc3)c(=O)c2=O)cc1 ?
TEAD-YAP block: inactive; FBW7 act: inactive; GPR151 activ: 12.5; MITF inh: inactive; GPR151 confirm: inactive; GPR119 counter: inactive

Results for COc1cc(NC(=S)N2CCC(C(N)=O)CC2)cc(OC)c1 ?
TEAD-YAP block: inactive; FBW7 act: inactive; GPR151 activ: 7.5; MITF inh: inactive; GPR151 confirm: inactive; GPR119 counter: inactive

What do the screens show for `Cc1ccc(CC(CC(=O)O)C(=O)O)cc1` (stereo not drawn)?
TEAD-YAP block: inactive; FBW7 act: inactive; GPR151 activ: 6.8; MITF inh: inactive; GPR151 confirm: inactive; GPR119 counter: inactive

What do the screens show for `COc1ccc(C)cc1S(=O)(=O)N1CCC(C(=O)Nc2cccc(C(C)=O)c2)CC1`?
TEAD-YAP block: inactive; FBW7 act: inactive; GPR151 activ: 6.1; MITF inh: inactive; GPR151 confirm: inactive; GPR119 counter: inactive

Results for Cc1cnc(-c2ccc(C(=O)NC3CC3)cc2)nc1NCCCN1CCCC1=O ?
TEAD-YAP block: inactive; FBW7 act: inactive; GPR151 activ: 5.2; MITF inh: inactive; GPR151 confirm: inactive; GPR119 counter: inactive

What do the screens show for `CCCc1[nH]n(-c2ccc(F)cc2)c(=O)c1C=NCc1cccnc1`?
TEAD-YAP block: inactive; FBW7 act: inactive; GPR151 activ: inactive; MITF inh: inactive

Results for CCC(Sc1nc2cc3c(cc2c(=O)n1CCC1=CCCCC1)OCO3)C(=O)NCc1ccc(C)cc1 (stereo not drawn) ?
TEAD-YAP block: inactive; FBW7 act: inactive; GPR151 activ: inactive; MITF inh: inactive

How did COc1ccc(Cl)cc1C(=O)Nc1ccc(N2CCCCS2(=O)=O)cc1 do in these assays?
TEAD-YAP block: inactive; FBW7 act: inactive; GPR151 activ: 9.0; MITF inh: inactive; GPR151 confirm: inactive; GPR119 counter: inactive

What do the screens show for `O=C1CSC(=S)N1/N=C/c1ccccc1OS(=O)(=O)c1ccccc1`?
TEAD-YAP block: inactive; FBW7 act: inactive; GPR151 activ: inactive; MITF inh: inactive

What do the screens show for `Cc1ccc(C(=O)NN=C2CCC(C)CC2)cc1` (stereo not drawn)?
TEAD-YAP block: inactive; FBW7 act: inactive; GPR151 activ: 8.1; MITF inh: inactive; GPR151 confirm: inactive; GPR119 counter: inactive

Results for COc1ccc(C)cc1NC(=O)C(C)c1ccccc1 (stereo not drawn) ?
TEAD-YAP block: inactive; FBW7 act: inactive; GPR151 activ: inactive; MITF inh: inactive

What do the screens show for `COc1cc(/C=C2\N=C(c3ccc(C)cc3)OC2=O)ccc1OCc1ccccc1Cl`?
TEAD-YAP block: inactive; FBW7 act: inactive; GPR151 activ: inactive; MITF inh: inactive

How did Cc1cc(C)n2nc(C(=O)OCC(=O)c3cc(F)ccc3F)nc2n1 do in these assays?
TEAD-YAP block: inactive; FBW7 act: inactive; GPR151 activ: inactive; MITF inh: inactive

What do the screens show for `COc1ccc(O)c(CN[C@H]2C[C@@H](C(=O)NC(C)C)N(Cc3ccc4ccccc4c3)C2)c1`?
TEAD-YAP block: inactive; FBW7 act: inactive; GPR151 activ: inactive; MITF inh: inactive

Results for COc1cccc(NS(=O)(=O)c2ccc(Oc3ccccc3OC)cc2)c1 ?
TEAD-YAP block: inactive; FBW7 act: inactive; GPR151 activ: inactive; MITF inh: inactive

What do the screens show for `COC(=O)c1ccccc1NC(=O)C(C)N(c1ccc(Cl)cc1)S(C)(=O)=O` (stereo not drawn)?
TEAD-YAP block: inactive; FBW7 act: inactive; GPR151 activ: 6.8; MITF inh: inactive; GPR151 confirm: inactive; GPR119 counter: inactive

Results for CCN(CC)c1nc(Nc2ccccc2)nc(Nc2cc(OC)c(OC)c(OC)c2)n1 ?
TEAD-YAP block: inactive; FBW7 act: inactive; GPR151 activ: inactive; MITF inh: inactive

Results for COC(=O)c1c(NC(=O)c2ccc3c(c2)OCO3)sc(C(=O)N2CCCCC2)c1C ?
TEAD-YAP block: inactive; FBW7 act: inactive; GPR151 activ: 7.5; MITF inh: inactive; GPR151 confirm: inactive; GPR119 counter: inactive

How did CNc1oc(-c2cccs2)nc1S(=O)(=O)c1ccccc1 do in these assays?
TEAD-YAP block: inactive; FBW7 act: inactive; GPR151 activ: 5.1; MITF inh: inactive; GPR151 confirm: inactive; GPR119 counter: inactive

How did O=C(NCc1ccncc1)c1ccc(OC2CCN(C3CCSC3)CC2)cc1 (stereo not drawn) do in these assays?
TEAD-YAP block: inactive; FBW7 act: inactive; GPR151 activ: 9.7; MITF inh: inactive; GPR151 confirm: inactive; GPR119 counter: inactive

How did Cc1cc(=O)[nH]c(SC(C)C(=O)Nc2cccc(Cl)c2)n1 (stereo not drawn) do in these assays?
TEAD-YAP block: inactive; FBW7 act: inactive; GPR151 activ: 8.7; MITF inh: inactive; GPR151 confirm: inactive; GPR119 counter: inactive

How did CCOC(=O)N1CCN(C(=O)c2ccc(CN3CCC(Cc4ccccc4)CC3)cc2)CC1 do in these assays?
TEAD-YAP block: inactive; FBW7 act: inactive; GPR151 activ: 4.9; MITF inh: inactive; GPR151 confirm: inactive; GPR119 counter: inactive

Results for CCCCNCc1ccccc1OCC(O)CN1CCc2ccccc2C1 (stereo not drawn) ?
TEAD-YAP block: inactive; FBW7 act: inactive; GPR151 activ: inactive; MITF inh: inactive

High-throughput results from PubChem.
